Source: PubChem BioAssay AID720628 (The Scripps Research Institute Molecular Screening Center, 2013)
Some of the results follow. Active and inactive are the calls of the source.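 Rule for the calls: active = inhibition above the campaign cutoff, the mean of compounds within control limits plus 3 SD (cut at about 14% in these data); inactive = the rest.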

target: Fibrinogen beta chain (Homo sapiens) (UniProt P02675); test: Tn7 displacement from DD(E) complex – biochemical, fluorescence polarization, human fibrin, Tn7 probe, confirmation (AID 720628); settings: FP displacement of TRITC-Tn7 peptide from DD(E); at 8.3 µM; active compounds read high; 0% set at plate's compound-well median;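 note: 100% = median FP of high control wells holding Aha-Tn7 inhibitor peptide; displacers lower polarization since freed probe rises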
Sequence (P02675 whole entry, looked up): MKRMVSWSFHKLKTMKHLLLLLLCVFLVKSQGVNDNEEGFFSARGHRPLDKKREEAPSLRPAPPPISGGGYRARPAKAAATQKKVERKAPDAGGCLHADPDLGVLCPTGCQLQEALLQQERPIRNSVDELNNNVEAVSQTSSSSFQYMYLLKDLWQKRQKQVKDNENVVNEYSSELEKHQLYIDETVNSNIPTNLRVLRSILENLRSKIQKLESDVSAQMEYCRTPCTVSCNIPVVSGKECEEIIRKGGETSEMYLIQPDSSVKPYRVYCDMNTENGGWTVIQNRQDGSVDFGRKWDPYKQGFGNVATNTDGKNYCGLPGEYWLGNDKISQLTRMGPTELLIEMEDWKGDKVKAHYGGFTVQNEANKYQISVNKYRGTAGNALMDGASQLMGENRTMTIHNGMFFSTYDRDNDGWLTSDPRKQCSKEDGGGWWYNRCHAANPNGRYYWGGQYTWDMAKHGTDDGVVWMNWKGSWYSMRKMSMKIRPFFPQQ

inhibition, active:
Oc1ccc2ccc3cccc[n+]3c2c1 20.3%, Cc1cc2nc3c(=O)[nH]c(=O)nc-3n(C[C@H](O)[C@H](O)[C@H](O)CO)c2cc1C 53.3%, C#CCNc1ccc(C(=O)OCC)cc1 19.9%

inhibition, inactive:
COc1cccc(N2CC(NS(=O)(=O)c3cccs3)CC2=O)c1 (configuration not stated) 0.77%, OC(c1ccccc1)c1nc(-c2cnc3ccccc3c2)cs1 (configuration not stated) 7.29%, O=C(/C=C/c1ccccc1[N+](=O)[O-])NCC1CCCO1 (configuration not stated) 9.76%, O=C(NCc1ccccc1)c1cccc(NC(=O)C2CCCCC2)c1 4.29%
